Compound activity as filed in PubChem.
The list is not random: actives were taken first. Their share in the collection is about 5.4%.
RORgamma inh – inhibitors of mouse ROR gamma transcriptional activity; Drosophila S2 Gal4-RORgamma UAS-luciferase reporter, 20 h; AID 2551; P51450; 310,000 compounds, 5.4% hits; Potency, µM (titrated, usually from 53.6 µM), without a hit: at the top dose activity change, negative = inhibition, most hits filed as inhibitors; also: potency is read from the fitted curve at half-maximal effect; % is scaled to controls: 0 for no effect and ±100 for the full control effect; nearly all actives have a fitted effect of over 60% in size
Target sequence (P51450 whole entry, looked up, the tested form may be a part): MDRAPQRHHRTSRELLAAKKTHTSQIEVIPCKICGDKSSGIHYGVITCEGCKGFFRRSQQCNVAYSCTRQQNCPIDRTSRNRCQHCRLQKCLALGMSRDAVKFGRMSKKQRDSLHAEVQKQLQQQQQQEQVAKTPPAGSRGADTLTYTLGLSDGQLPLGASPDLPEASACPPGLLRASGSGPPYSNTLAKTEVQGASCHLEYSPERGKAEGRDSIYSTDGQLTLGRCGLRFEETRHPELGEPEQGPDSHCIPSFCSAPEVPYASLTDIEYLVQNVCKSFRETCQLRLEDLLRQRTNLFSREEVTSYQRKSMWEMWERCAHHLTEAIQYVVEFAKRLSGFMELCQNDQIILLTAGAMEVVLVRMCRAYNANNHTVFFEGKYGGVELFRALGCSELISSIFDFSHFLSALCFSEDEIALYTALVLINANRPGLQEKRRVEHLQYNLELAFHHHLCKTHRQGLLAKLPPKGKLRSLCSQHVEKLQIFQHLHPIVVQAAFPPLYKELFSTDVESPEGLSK
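Read-out: Photinus luciferase luminescence; inhibitors lower reporter signal. Insect Schneider cells with Gal4-ROR gamma fusion under metallothionein promoter, UAS reporter; 700 uM final copper sulfate induction, 20 hr, ambient temperature.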
VP16 counter – Gal4-VP16 reporter inhibition counter-screen; Drosophila S2 Gal4-VP16 UAS-luciferase, luminescence, 20 h; Potency, µM (top dose mostly 53.6 µM), for inactives: top-dose activity, negative = inhibition, actives largely listed as inhibitors; 310,000 compounds, 3.5% hits; AID 2546;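 also: Gal4-VP16 expression switched on by copper sulfate through the metallothionein promoter; potency is read from the fitted curve at half-maximal effect; % is scaled to controls: 0 for no effect and ±100 for the full control effect; nearly all actives have a fitted effect of over 50% in size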
p53 reactivator – mutant p53 re-activation in reporter cells; H1299 p53-A138V BP100-luciferase reporter, luminescence, 24 h; Potency, µM (highest dose often 92.2 µM), inactives show at the highest dose activity change, positive = activation, most hits filed as activators; 320,000 compounds, 0.063% hits; also: potency is read from the fitted curve at half-maximal effect; % of control where 0% means no effect; nearly all actives have a fitted effect of over 45% in size
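H1299 (p53-null), stable ts p53-A138V + BP100-Luc; 1000 cells/well, Opti-MEM/10% FBS; cpd 4 pt, 1:5; 24 h, 37 deg C, 5% CO2; detection reagent 10 min RT; luminescence.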
CtBP-E1A inh – inhibitors of CtBP/E1A interaction | AlphaScreen GST-E1A/His-CtBP binding, 1536-well; stronger effect = lower value | activity change, % (no concentration beside the values) | 340,000 compounds, 0.49% hits | AID 651724; in the data active = activity change below about -65%; inconclusive = mostly about -30% to -63%; also: % is scaled to controls: 0 for no effect and ±100 for the full control effect
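AlphaScreen with 125 nM GST-E1A and 125 nM His-CtBP (5X stocks) in Tris pH 8.0, 300 mM NaCl, BSA, Tween 20, TCEP. Compounds preincubated 2 h at 37 deg C, then glutathione donor/nickel acceptor beads added for 1 h at 37 deg C in dark.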
Six1-Eya2 blk – blocks human Six1 binding to Eya2; Q15475+O00167; AlphaScreen GST-Six1/His-Eya2 binding, biochemical; stronger effect = lower value; activity change, % (test concentration not listed); 360,000 compounds, 0.56% hits; AID 651725; in the data active = activity change below about -65%; inconclusive = mostly about -30% to -63%; also: % is scaled to controls: 0 for no effect and ±100 for the full control effect
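Six1/Eya2 binding was read as AlphaScreen signal after compounds were pinned into GST-Six1 plus His-tagged Eya2 (5X stock 250/500 nM) in pH 8.0 Tris/NaCl/TCEP buffer, beads added, then incubated 1 h, 37 C, dark.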
The depositor's hits bear a star; ? = inconclusive; · = no result given; [ ] = remark or other dose. Unless noted, calls follow the shape of the dose curve; as a rule, active = well fitted curve in the direction sought with a large enough effect; inconclusive = small, poorly fitted or top-dose-only effect, or another doubt; inactive = no such curve, though single readings can be large; an effect the other way counts as inactive or inconclusive.

SMILES	RORgamma inh	VP16 counter	p53 reactivator	CtBP-E1A inh	Six1-Eya2 blk
CC(=O)Oc1ccc(C2(C)CC(C)(C)NC(=S)N2C)c(OC(C)=O)c1 (configuration not stated)	13µM*	?	2%	-8	-23
CC(C)c1ccc(/C=N/NC(=O)c2ccccc2Cl)cc1	?	-2%	?	1	-3
C=CCn1c(C)nc2ccccc2c1=O	0%	-8%	1%	·	3
O=C(/C=C/c1ccco1)NC(=S)Nc1cccc([N+](=O)[O-])c1	?	?	?	-29	?
Cc1ccc(CN2CC(C(=O)Nc3nnc(SCc4c(Cl)cccc4Cl)s3)CC2=O)cc1 (configuration not stated)	?	-4%	-5%	2	5
Cc1ccc(OCC(=O)Nc2ccccc2[N+](=O)[O-])c(Br)c1	30%	29%	17%	-19	-29
CCN(CC)CCn1c(-c2ccccc2)nc2c(NCc3ccccc3)nc(C)nc21	-34%	-4%	·	·	·
O=c1cc(-c2ccco2)oc2c1ccc1ccccc12	10%	-3%	0%	-12	-20
O=C(CSC(=S)N1CCOCC1)Nc1nc(=O)c2ccccc2s1	13µM*	10µM*	?	·	·
Fc1ccc(Nc2ncnc3sc4c(c23)CCC4)cc1F	23%	-4%	-22%	-3	2
CCCn1c(C)nc2c(N3CCC(N(C)C)C3)nc(C)nc21 (configuration not stated)	-8%	-4%	·	·	·
Cc1ccc(NC(=O)CCC(=O)N2CCC(C)CC2)c([N+](=O)[O-])c1	6%	-14%	-14%	-1	-3
CCn1c2ccc(C)cc2c2nc3cc(C(=O)O)ccc3nc21	19%	?	?	-66*	-69*
C/C(=N\NC(=O)c1cccc(F)c1)c1ccc(NC(=O)Cc2ccccc2)cc1	7%	-5%	?	2	-1
CC(C)COC(=O)N(C)C[C@H]1OCc2cn(nn2)CCCC(=O)N([C@H](C)CO)C[C@@H]1C	·	·	·	3	12
N=c1c(C(=O)NCc2ccco2)cc2c(=O)n3ccccc3nc2n1CCc1ccccc1	31%	-7%	27%	-67*	-78*
COc1ccc(/C=N/NC(=O)c2ccncc2)cc1CSc1nc2ccccc2s1	7.1µM*	6.3µM*	?	-5	-16
CC(=O)C[C@@H]1OC2CCCCC2N1S(=O)(=O)c1ccc(C)cc1 (some centres not stated)	·	·	·	4	2
Cc1cc(C)n(Cc2n[nH]c(=S)n2Cc2ccccc2)n1	11µM*	?	8%	0	0
COc1ccccc1-n1cc(-c2ccccc2)c2c(=S)nc[nH]c21	1µM*	1µM*	-4%	·	-2
O=C(c1ccccc1)N1N=C(c2ccccc2)CC1(O)C(F)(F)F (configuration not stated)	-24%	-18%	-1%	·	4
CCC(=O)Nc1ccc(SC#N)cc1C	13µM*	?	-15%	6	-15
O=C(Nc1nc(N2C(=O)c3ccccc3C2=O)n(-c2ccccc2)n1)c1ccc(F)cc1	10µM*	?	15%	?	?
Cc1cc(C)cc(OCC(=O)Nc2ccc3c(c2)C(=O)c2ccccc2C3=O)c1	-10%	11%	15%	9	-2
CCN(CC)S(=O)(=O)c1ccc(N2CCOCC2)c(NC(=O)c2cc3ccccc3o2)c1	·	·	·	-3	5
CCOc1ccccc1NC(=O)C(=O)N/N=C/c1ccc([N+](=O)[O-])cc1	-17%	-1%	9%	0	7
Cc1nnc(SCc2ccc(Cl)c(Cl)c2)s1	16%	6%	5%	18	22
CS(=O)(=O)c1ccc(Nc2nc(C(N)Cc3ccc(Cl)cc3)cs2)cc1 (configuration not stated)	·	·	·	-7	-20
CC(=O)Oc1ccc(/C=C2/CCc3ccccc3C2=O)cc1	8.9µM*	10µM*	?	3	4
Cc1nnc2sc(SCC(=O)Nc3ccc(Br)cc3)nn2c1=O	-24%	9%	-1%	15	-87*
